Calls of active or inactive are those of the source.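 Rule for the calls, unless noted: active = visual image review flags a hit and inhibition of aggregation exceeds 20%; inconclusive = visual hit but inhibition at or below 20%; inactive = no hit on visual image review.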

This note sets out measurements from PubChem BioAssay.

The first assay in a line: inhibitors of TNFa-induced NFkB p65 translocation, primary screen, imaging, HUVEC, MLSMR starter and 10KST1 sets (AID 438;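 active = inhibition above 20% together with a positive visual image hit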;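 note: compound added about 3h40 before a 20 min TNFalpha stimulation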;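 for inhibition: signal is the nuclear over cytoplasmic p65 intensity ratio per well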). The following applies: HUVEC TNFa-induced p65 nuclear translocation; cell count: measured here: nuclei count (cytotoxicity indicator), at 2.08 µM; inhibition: at 2 µM, stronger effect = higher value, 0% TNFa-plus-vehicle, 100% no-TNFa wells.
On to `Cc1ccc2c(CC(=O)OCc3csc(C)n3)coc2c1`, for which the cell count was 367 and the inhibition was 0.2% (inactive).

For `O=C(Nc1ccccc1)c1cnc2n(c1=O)CCS2`, the inhibition was -18.7% (inactive) and the cell count worked out at 734.

On to `Cc1cccc(C2c3c(n(C)c(=O)n(C)c3=O)N=C3c4ccccc4C(=O)C32)c1` (stereo not given), for which the inhibition was -5.6% (inactive) and the cell count was 323.

On to `CC1CC(C)CN(CCCNC(=O)c2ccc3c(c2)NC(=O)C(N2CCCCC2)S3)C1` (stereo not given), for which the cell count came out at 395 and the inhibition is -7.7% (inactive).

On to `O=C(Nc1cccnc1)c1noc2c1CCCCC2`, for which the cell count was found to be 253 and the inhibition is -3.9% (inactive).

In the case of `O=C(OCc1nnc(-c2ccc(Cl)cc2)o1)c1ccc(=O)n(Cc2ccccc2)n1`, the inhibition is 1.7% (inactive) and the cell count worked out at 413.

Consider `CC1CCN(C(=O)CSc2nc3ccccc3[nH]2)CC1`, for which the inhibition was 0.5% (inactive) and the cell count is 761.

Turning to `O=C(Nc1ccc2snnc2c1)N1CCSCC1`, the inhibition is -3% (inactive) and the cell count worked out at 407.

As for `Cc1cccc(NS(=O)(=O)c2cc(C(=O)OCC(=O)Nc3cc(C)on3)ccc2C)c1`, the inhibition was 7.9% (inactive) and the cell count is 427.

Turning to `COc1ccc(-c2nc3c(c(SCC(=O)N4CCOCC4)n2)COC(C)(C)C3)cc1`, the cell count was 510 and the inhibition is 23.4% (active).

As to `CNS(=O)(=O)c1cccc(C(=O)OCC(=O)c2cc(C)n(-c3ccc4c(c3)OCO4)c2C)c1`, the inhibition was 2.5% (inactive) and the cell count worked out at 406.

With `Cc1nc(CCNS(=O)(=O)c2cccs2)cs1`, the inhibition was -4.4% (inactive) and the cell count is 371.

Consider `O=C(O)CCc1ccc(-c2ccc(F)cc2)n1CC(=O)O`, for which the cell count worked out at 411 and the inhibition is 7.9% (inactive).

As for `CCOc1ccccc1N(CC(=O)N1CCOCC1)S(=O)(=O)c1ccccc1`, the inhibition was 0.7% (inactive) and the cell count is 338.

In the case of `Cc1onc(-c2ccccc2)c1C(=O)Nc1sc2c(c1C(N)=O)CCC2`, the cell count was found to be 404 and the inhibition is 4.8% (inactive).

Turning to `Cn1cc(CN2CCc3ccccc3C2)c2ccccc21`, the cell count is 361 and the inhibition was -12.1% (inactive).

As to `Cc1cc(C)n(-c2ccc(C(=O)Oc3ccc4c(c3)OCO4)cc2)n1`, the cell count amounted to 440 and the inhibition was 3.3% (inactive).

`O=C(O)c1cccc(NS(=O)(=O)c2ccc3nnn(O)c3c2)c1`: the inhibition was 10.6% (inactive) and the cell count is 435.

On to `CN(Cc1ccccc1)C(=O)c1ccc2c(c1)OCO2`, for which the inhibition is 10.6% (inactive) and the cell count came out at 414.

For `COc1cccc(C(=O)Nc2ccc(C)cc2)c1`, the cell count was 410 and the inhibition is -0.2% (inactive).

`Cc1cc(NC(=O)CCOc2ccccc2)no1`: the cell count was found to be 403 and the inhibition was -11.8% (inactive).

For the compound `CCCCOc1ccc(CSc2n[nH]c(C)n2)cc1`, the inhibition is 0.2% (inactive) and the cell count was 243.

Regarding `COc1ccc(C)cc1NCc1cccc(OC)c1OC`, the inhibition is -7% (inactive) and the cell count is 335.

As for `O=C(CSc1nc(-c2ccccc2)cs1)NC(=O)NCc1ccco1`, the cell count stood at 355 and the inhibition is -1.1% (inactive).

On to `COC(=O)C1=C(C)C(c2cccs2)NC(=O)N1C` (stereo not given), for which the cell count came out at 464 and the inhibition is 4.4% (inactive).

In the case of `CCCn1c(N)c(C(=O)CSc2nnc(Cc3ccccc3)o2)c(=O)n(C)c1=O`, the cell count stood at 412 and the inhibition was 1% (inactive).

For the compound `CC(C)NC(=O)CSc1nc2ccccc2n1-c1ccccc1`, the inhibition is 2.5% (inactive) and the cell count came out at 379.

On to `CCCCNC(=O)Cn1c(=O)n(C)c2ccccc21`, for which the inhibition was 6.9% (inactive) and the cell count was found to be 600.

Consider `Cc1csc(NC(=O)C2CCCO2)n1` (stereo not given), for which the inhibition is -11.4% (inactive) and the cell count worked out at 725.

`COc1ccccc1OCCCCNCCO`: the inhibition is 9.1% (inactive) and the cell count came to 493.

For the compound `C/C(=C\c1ccco1)C1C(C#N)=C(N)OC2=C1C(=O)CC(C)(C)C2` (stereo not given), the cell count stood at 595 and the inhibition was -9.1% (inactive).

With `O=C(c1ccc(Cl)c(F)c1F)N1CCCC1`, the cell count turned out to be 384 and the inhibition is 4.4% (inactive).

Consider `CCC(C)(C)n1nnnc1C(c1cc2cc(C)ccc2[nH]c1=O)N1CCCC1` (stereo not given), for which the inhibition was 4.2% (inactive) and the cell count came out at 353.

On to `NC(=O)CCS(=O)(=O)CCN1CCCCC1`, for which the cell count worked out at 361 and the inhibition is 5.7% (inactive).

`Cc1ccc(Cn2nnc(C(=O)Nc3cccc(C)c3C)c2N)cc1`: the cell count came to 457 and the inhibition is 9.4% (inactive).

Turning to `CSc1oc(-c2ccccc2)nc1S(=O)(=O)c1ccc(F)cc1`, the inhibition is 8.3% (inactive) and the cell count is 417.

`c1ccc(CN2CCN(CCCNc3ccc4nnc(-c5ccccc5)n4n3)CC2)cc1`: the inhibition was -5.5% (inactive) and the cell count turned out to be 485.

In the case of `Cc1cc(NC(=O)c2ccccc2)ncc1NC(=O)c1ccco1`, the cell count came out at 427 and the inhibition is 12.5% (inactive).

As to `COc1ccc(Br)cc1C1N2CC3(C)CN1CC(C)(C2)C3=O` (stereo not given), the inhibition is 5.6% (inactive) and the cell count amounted to 435.

Turning to `Clc1cccc(Nc2c3c(nc4ncnn24)CCC3)c1`, the cell count came to 416 and the inhibition was 6% (inactive).

Another assay can be described thus: inhibitors of mutant huntingtin aggregation, primary screen, imaging, exon1htt(103Q)mCFP cells, high-content imaging (AID 483).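 For nuclei count: percent of the per-plate median nuclei count of sample wells.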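 Note: compound exposure lasted 3 days before fixation.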 As to conditions: exon1htt(103Q)mCFP cell line, aggregate imaging, at 2 µM; inhibition of aggregation: stronger effect = higher value; nuclei count: measured here: cell count, toxicity.
Consider `Cc1ccc2c(CC(=O)OCc3csc(C)n3)coc2c1`, for which the inhibition of aggregation was 7.3% (inactive) and the nuclei count is 92.6%.

With `O=C(Nc1ccccc1)c1cnc2n(c1=O)CCS2`, the nuclei count worked out at 106% and the inhibition of aggregation was 11.2% (inactive).

Turning to `Cc1cccc(C2c3c(n(C)c(=O)n(C)c3=O)N=C3c4ccccc4C(=O)C32)c1` (stereo not given), the inhibition of aggregation is 6.9% (inactive) and the nuclei count turned out to be 102%.

Regarding `CC1CC(C)CN(CCCNC(=O)c2ccc3c(c2)NC(=O)C(N2CCCCC2)S3)C1` (stereo not given), the nuclei count stood at 101% and the inhibition of aggregation was -6.5% (inactive).

Take `O=C(Nc1cccnc1)c1noc2c1CCCCC2`: the inhibition of aggregation was 14.8% (inactive) and the nuclei count came out at 98.5%.

Turning to `O=C(OCc1nnc(-c2ccc(Cl)cc2)o1)c1ccc(=O)n(Cc2ccccc2)n1`, the nuclei count was 99.3% and the inhibition of aggregation is 3% (inactive).

Regarding `CC1CCN(C(=O)CSc2nc3ccccc3[nH]2)CC1`, the inhibition of aggregation is 1.8% (inactive) and the nuclei count was determined as 110%.

In the case of `O=C(Nc1ccc2snnc2c1)N1CCSCC1`, the inhibition of aggregation was 1.8% (inactive) and the nuclei count was found to be 97.6%.

On to `Cc1cccc(NS(=O)(=O)c2cc(C(=O)OCC(=O)Nc3cc(C)on3)ccc2C)c1`, for which the inhibition of aggregation is 3.7% (inactive) and the nuclei count turned out to be 99.6%.

As to `COc1ccc(-c2nc3c(c(SCC(=O)N4CCOCC4)n2)COC(C)(C)C3)cc1`, the nuclei count amounted to 100% and the inhibition of aggregation was -8.2% (inactive).

Regarding `CNS(=O)(=O)c1cccc(C(=O)OCC(=O)c2cc(C)n(-c3ccc4c(c3)OCO4)c2C)c1`, the nuclei count amounted to 97.3% and the inhibition of aggregation was -7.6% (inactive).

Regarding `Cc1nc(CCNS(=O)(=O)c2cccs2)cs1`, the nuclei count came to 108% and the inhibition of aggregation is 6.9% (inactive).

Consider `O=C(O)CCc1ccc(-c2ccc(F)cc2)n1CC(=O)O`, for which the inhibition of aggregation was 0.9% (inactive) and the nuclei count was found to be 97%.

Take `CCOc1ccccc1N(CC(=O)N1CCOCC1)S(=O)(=O)c1ccccc1`: the nuclei count is 100% and the inhibition of aggregation was 0.9% (inactive).

Regarding `Cc1onc(-c2ccccc2)c1C(=O)Nc1sc2c(c1C(N)=O)CCC2`, the inhibition of aggregation was -0.6% (inactive) and the nuclei count was 107%.

In the case of `Cn1cc(CN2CCc3ccccc3C2)c2ccccc21`, the inhibition of aggregation was -6.2% (inactive) and the nuclei count amounted to 146%.

Turning to `Cc1cc(C)n(-c2ccc(C(=O)Oc3ccc4c(c3)OCO4)cc2)n1`, the nuclei count was 100% and the inhibition of aggregation was 17.6% (inactive).

Regarding `O=C(O)c1cccc(NS(=O)(=O)c2ccc3nnn(O)c3c2)c1`, the nuclei count worked out at 108% and the inhibition of aggregation was -5.7% (inactive).

`CN(Cc1ccccc1)C(=O)c1ccc2c(c1)OCO2`: the inhibition of aggregation is -8.8% (inactive) and the nuclei count amounted to 108%.

For `COc1cccc(C(=O)Nc2ccc(C)cc2)c1`, the nuclei count worked out at 95.1% and the inhibition of aggregation was 4.8% (inactive).

For `Cc1cc(NC(=O)CCOc2ccccc2)no1`, the inhibition of aggregation was -20.8% (inactive) and the nuclei count turned out to be 113%.

Turning to `CCCCOc1ccc(CSc2n[nH]c(C)n2)cc1`, the inhibition of aggregation is -0.4% (inactive) and the nuclei count stood at 86.8%.

Regarding `COc1ccc(C)cc1NCc1cccc(OC)c1OC`, the nuclei count was 111% and the inhibition of aggregation is 7% (inactive).

On to `O=C(CSc1nc(-c2ccccc2)cs1)NC(=O)NCc1ccco1`, for which the nuclei count came out at 75.7% and the inhibition of aggregation is 1% (inactive).

As to `COC(=O)C1=C(C)C(c2cccs2)NC(=O)N1C` (stereo not given), the inhibition of aggregation was -0.4% (inactive) and the nuclei count was found to be 102%.

On to `CCCn1c(N)c(C(=O)CSc2nnc(Cc3ccccc3)o2)c(=O)n(C)c1=O`, for which the nuclei count stood at 99.8% and the inhibition of aggregation is 4.7% (inactive).

`CC(C)NC(=O)CSc1nc2ccccc2n1-c1ccccc1`: the nuclei count worked out at 84.5% and the inhibition of aggregation is -2.9% (inactive).

For the compound `CCCCNC(=O)Cn1c(=O)n(C)c2ccccc21`, the nuclei count is 111% and the inhibition of aggregation was -14.7% (inactive).

With `Cc1csc(NC(=O)C2CCCO2)n1` (stereo not given), the inhibition of aggregation was -7.3% (inactive) and the nuclei count turned out to be 101%.

In the case of `COc1ccccc1OCCCCNCCO`, the nuclei count was determined as 103% and the inhibition of aggregation was -4.6% (inactive).

Turning to `C/C(=C\c1ccco1)C1C(C#N)=C(N)OC2=C1C(=O)CC(C)(C)C2` (stereo not given), the inhibition of aggregation was 11.6% (inactive) and the nuclei count was 96.3%.

Consider `O=C(c1ccc(Cl)c(F)c1F)N1CCCC1`, for which the inhibition of aggregation is -11.4% (inactive) and the nuclei count worked out at 112%.

For `CCC(C)(C)n1nnnc1C(c1cc2cc(C)ccc2[nH]c1=O)N1CCCC1` (stereo not given), the inhibition of aggregation is -27.7% (inactive) and the nuclei count was found to be 103%.

As for `NC(=O)CCS(=O)(=O)CCN1CCCCC1`, the nuclei count was 89.8% and the inhibition of aggregation was 2.7% (inactive).

On to `Cc1ccc(Cn2nnc(C(=O)Nc3cccc(C)c3C)c2N)cc1`, for which the inhibition of aggregation is 1.7% (inactive) and the nuclei count amounted to 95.1%.

Turning to `CSc1oc(-c2ccccc2)nc1S(=O)(=O)c1ccc(F)cc1`, the inhibition of aggregation was 1% (inactive) and the nuclei count came out at 101%.

Turning to `c1ccc(CN2CCN(CCCNc3ccc4nnc(-c5ccccc5)n4n3)CC2)cc1`, the nuclei count amounted to 10.8% and the inhibition of aggregation was 13.8% (inactive).

As to `Cc1cc(NC(=O)c2ccccc2)ncc1NC(=O)c1ccco1`, the inhibition of aggregation was 11.4% (inactive) and the nuclei count is 100%.

On to `COc1ccc(Br)cc1C1N2CC3(C)CN1CC(C)(C2)C3=O` (stereo not given), for which the inhibition of aggregation is 6.8% (inactive) and the nuclei count is 96.9%.

As to `Clc1cccc(Nc2c3c(nc4ncnn24)CCC3)c1`, the nuclei count is 36% and the inhibition of aggregation is -33.4% (inactive).
